From PubChem BioAssay (NCATS)
Inconclusive results are not listed. Where a call stands in place of a potency, no number is given. A number with no mark means an inactive call. Active and inactive are the calls of the source. Calls come from the whole dose curve; as a rule, active = well fitted inhibition curve with a large enough effect; inconclusive = small, poorly fitted or top-dose-only effect; inactive = flat fitted curve, though single readings scatter.

What follows are molecules tested on MCC-26 (assay: qHTS assay to identify novel small-molecules to repurpose for Merkel cell carcinoma treatment (AID 1296009; note: nearly all actives have a fitted effect of over 60% in size)). Conditions: MCC and control cell lines, CellTiter-Glo viability, 72 h; series mostly up to 46 µM.
Outline: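 qHTS format: cells treated with library compounds in DMSO across 8 (NPC) or 11 (MIPE) concentrations. Readout after 72 hr at 37 degree celsius was CellTiter-Glo luminescence.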

**Q.** For `CN1CCC[C@H]1CCO[C@](C)(c1ccccc1)c1ccc(Cl)cc1`, which Potency is on record?
**A.** Its Potency is “inactive”.

**Q.** With `CC(C)(F)C[C@H](N[C@@H](c1ccc(-c2ccc(S(C)(=O)=O)cc2)cc1)C(F)(F)F)C(=O)NC1(C#N)CC1` as the molecule, how does the Potency read?
**A.** Its Potency is “inactive”.

**Q.** For `CN[C@H]1[C@@H](O[C@@H]2[C@H](O[C@@H]3[C@@H](O)[C@@H](O)[C@@H](N=C(N)N)[C@@H](O)[C@@H]3N=C(N)N)O[C@H](C)[C@@]2(O)C=O)O[C@@H](CO)[C@@H](O)[C@H]1O`, which activity change, negative = cytotoxicity is on record?
**A.** The activity change, negative = cytotoxicity was -1.52% [at 9.22 µM].

**Q.** With `COc1ccc2nc3cc(Cl)ccc3c(Nc3cc(CN4CCCC4)c(O)c(CN4CCCC4)c3)c2n1` as the molecule, how does the Potency read?
**A.** The Potency was “inactive”.

**Q.** Which Potency does the source give for `CCCCc1ccc(NS(=O)(=O)c2ccc(C)c(C(=O)N3CCN(c4cccc(C)c4C)CC3)c2)cc1` here?
**A.** Its Potency is “inactive”.

**Q.** For `N=C1SC(=Cc2ccc(-c3ccc4c(c3)C(=O)NC4=O)o2)C(=O)N1c1ccc(Br)cc1`, which Potency is on record?
**A.** The Potency was “inactive”.

**Q.** Which Potency does the source give for `COc1cc2c(cc1Cc1cccc(Cl)c1F)c(=O)c(C(=O)O)cn2[C@H](CO)C(C)C` here?
**A.** The Potency was “inactive”.

**Q.** Which Potency does the source give for `CC[C@H](C)n1cc(C)c2c(C(=O)NCc3c(C)cc(C)[nH]c3=O)cc(-c3ccc(N4CCNCC4)nc3)cc21` here?
**A.** The Potency was “inactive”.

**Q.** How did the Potency turn out when `CCN(CC)CCCCNc1nc2cc(Cl)c(Cl)cc2nc1-c1ccc(-c2cccs2)s1` was run?
**A.** The Potency was “inactive”.

**Q.** For `COc1ccc2cc1Oc1ccc(cc1)C[C@H]1c3cc(c(OC)cc3CCN1C)Oc1c(OC)c(OC)cc3c1[C@H](C2)N(C)CC3`, which Potency is on record?
**A.** The Potency was “inactive”.

**Q.** How did the Potency turn out when `O=C(C=Cc1ccc(O)cc1)c1ccc(O)cc1O` was run?
**A.** The Potency was “inactive”.

**Q.** Which Potency does the source give for `CC(C)c1c(C(=O)Nc2ccccc2)c(-c2ccccc2)c(-c2ccc(F)cc2)n1CC[C@H](O)C[C@@H](O)CC(=O)O` here?
**A.** Its Potency is “inactive”.
